In publication PMC7862700, “An all-to-all approach to the identification of sequence-specific readers for epigenetic DNA modifications on cytosine”:

molecular target: T1, SPIC (Homo sapiens, UniProt Q8N5J4 1-248); assay: DAPPL (digital affinity profiling via proximity ligation, sequencing); 10 mM Tris-HCl pH 7.5, 50 mM NaCl, 1 mM DTT, 4% glycerol, room temperature, 30 min; GST-TFs on glutathione beads, 16-mer random dsDNA library, 0.1% formaldehyde crosslink after washing; high values mean tight binding; settings: protein: recombinant; tags: N-terminal GST; dsDNA, one strand shown
T1 sequence: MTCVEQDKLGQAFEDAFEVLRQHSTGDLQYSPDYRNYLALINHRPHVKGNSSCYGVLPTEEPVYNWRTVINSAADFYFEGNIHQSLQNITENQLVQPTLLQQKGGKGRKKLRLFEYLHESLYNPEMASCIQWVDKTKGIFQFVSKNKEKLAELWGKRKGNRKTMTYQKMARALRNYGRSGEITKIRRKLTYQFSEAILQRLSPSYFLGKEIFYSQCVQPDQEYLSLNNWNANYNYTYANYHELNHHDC
Procedure, shortened: (§1)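 A tag-only sample was pooled with DNA-barcoded human transcription factors that had been expressed in yeast as GST fusions and captured on glutathione beads. The pools were incubated for 30 min at room temperature with 200 nmole of a random double-stranded 16-mer DNA library in Tris/NaCl/DTT/glycerol buffer, then washed, crosslinked with 0.1% formaldehyde, proximity-ligated (BsaI/T4 ligase, 1 h, 37 °C), PCR-amplified and sequenced on an Illumina NextSeq500. Binding signal is each hexamer's read frequency for a factor divided by its frequency for the tag-only sample.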

Compared with CGTACA, ACTGCG is lower in binding signal: 1.31 fold enrichment (6-mer frequency, TF over GST control) for the first, 1.14 fold enrichment (6-mer frequency, TF over GST control) for the second.

Going from AGATGC to GTTCAA, the binding signal rises from 1.11 fold enrichment (6-mer frequency, TF over GST control) to 1.15 fold enrichment (6-mer frequency, TF over GST control).

Compared with TGACAT, CCGGAA is higher in binding signal: 1.07 fold enrichment (6-mer frequency, TF over GST control) for the first, 4.87 fold enrichment (6-mer frequency, TF over GST control) for the second.

First: GTCTCT
Second: CGACAT
The binding signal of the first is higher: 1.33 fold enrichment (6-mer frequency, TF over GST control) for the first, 1.32 fold enrichment (6-mer frequency, TF over GST control) for the second.

Going from AACGAC to GACCTG, the binding signal rises from 1.04 fold enrichment (6-mer frequency, TF over GST control) to 1.24 fold enrichment (6-mer frequency, TF over GST control).

Going from CGACCA to GGAACT, the binding signal rises from 1.12 fold enrichment (6-mer frequency, TF over GST control) to 2.08 fold enrichment (6-mer frequency, TF over GST control).

First: ACTCAC
Second: GTACAT
The binding signal of the first is lower: 1.25 fold enrichment (6-mer frequency, TF over GST control) for the first, 1.36 fold enrichment (6-mer frequency, TF over GST control) for the second.

Going from ATGTGG to GAACCC, the binding signal rises from 1.18 fold enrichment (6-mer frequency, TF over GST control) to 1.29 fold enrichment (6-mer frequency, TF over GST control).

First: GGAAAA
Second: ATGTAC
The binding signal of the first is lower: 1.29 fold enrichment (6-mer frequency, TF over GST control) for the first, 1.31 fold enrichment (6-mer frequency, TF over GST control) for the second.

Going from ATGGAC to TTCCGT, the binding signal rises from 1.34 fold enrichment (6-mer frequency, TF over GST control) to 2.02 fold enrichment (6-mer frequency, TF over GST control).

First: GTGCTC
Second: GTCTTC
The binding signal of the first is higher: 1.21 fold enrichment (6-mer frequency, TF over GST control) for the first, 1.18 fold enrichment (6-mer frequency, TF over GST control) for the second.

First: GCAACT
Second: GTTCCC
The binding signal of the first is lower: 1.3 fold enrichment (6-mer frequency, TF over GST control) for the first, 1.38 fold enrichment (6-mer frequency, TF over GST control) for the second.

First: TCTGTC
Second: TGGCAC
The binding signal of the first is higher: 1.3 fold enrichment (6-mer frequency, TF over GST control) for the first, 1.24 fold enrichment (6-mer frequency, TF over GST control) for the second.

Compared with AACACG, GAAGTT is higher in binding signal: 1.33 fold enrichment (6-mer frequency, TF over GST control) for the first, 1.76 fold enrichment (6-mer frequency, TF over GST control) for the second.

Compared with ACCTCG, CCGGCA is higher in binding signal: 1.17 fold enrichment (6-mer frequency, TF over GST control) for the first, 1.32 fold enrichment (6-mer frequency, TF over GST control) for the second.

First: ACCGTC
Second: TGCCTG
The binding signal of the first is lower: 1.2 fold enrichment (6-mer frequency, TF over GST control) for the first, 1.32 fold enrichment (6-mer frequency, TF over GST control) for the second.

Compared with ATGTGC, CCTGCA is lower in binding signal: 1.17 fold enrichment (6-mer frequency, TF over GST control) for the first, 1.15 fold enrichment (6-mer frequency, TF over GST control) for the second.

Compared with CAGGAA, TGCCCC is lower in binding signal: 1.65 fold enrichment (6-mer frequency, TF over GST control) for the first, 1.41 fold enrichment (6-mer frequency, TF over GST control) for the second.

Compared with TAGGAA, TGTCTC is lower in binding signal: 1.27 fold enrichment (6-mer frequency, TF over GST control) for the first, 1.11 fold enrichment (6-mer frequency, TF over GST control) for the second.

In the case of GTTTGA, the binding signal is reported as 1.25 fold enrichment (6-mer frequency, TF over GST control).

molecular target: ELF4 (Homo sapiens, UniProt Q99607 1-663); assay: as above; settings: protein: recombinant; tags: N-terminal GST; dsDNA, one strand shown
Procedure, shortened: as §1

ELF4, sequence (Q99607 whole entry): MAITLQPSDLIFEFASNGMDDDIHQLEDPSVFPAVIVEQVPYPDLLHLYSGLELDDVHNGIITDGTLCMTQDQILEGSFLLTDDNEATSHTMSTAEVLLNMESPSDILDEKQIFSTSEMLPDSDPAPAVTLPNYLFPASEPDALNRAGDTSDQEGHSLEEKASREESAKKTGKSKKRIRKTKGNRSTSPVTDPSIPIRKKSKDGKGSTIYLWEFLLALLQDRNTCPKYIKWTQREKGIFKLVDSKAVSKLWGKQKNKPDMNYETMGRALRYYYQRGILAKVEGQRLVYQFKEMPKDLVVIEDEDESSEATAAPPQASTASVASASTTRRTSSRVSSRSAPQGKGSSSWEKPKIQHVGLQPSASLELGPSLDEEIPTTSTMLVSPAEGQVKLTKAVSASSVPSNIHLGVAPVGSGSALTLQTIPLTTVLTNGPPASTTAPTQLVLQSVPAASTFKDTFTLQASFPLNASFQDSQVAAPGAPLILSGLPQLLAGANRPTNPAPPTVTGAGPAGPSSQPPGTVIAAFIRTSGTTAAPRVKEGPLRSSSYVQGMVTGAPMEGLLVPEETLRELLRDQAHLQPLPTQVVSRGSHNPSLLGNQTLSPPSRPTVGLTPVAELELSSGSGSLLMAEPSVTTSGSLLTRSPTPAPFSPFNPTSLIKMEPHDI

Compared with CGTACA, ACTGCG is higher in binding signal: 1.2 fold enrichment (6-mer frequency, TF over GST control) for the first, 1.28 fold enrichment (6-mer frequency, TF over GST control) for the second.

First: AGATGC
Second: GTTCAA
The binding signal of the first is lower: 1.1 fold enrichment (6-mer frequency, TF over GST control) for the first, 1.15 fold enrichment (6-mer frequency, TF over GST control) for the second.

Going from TGACAT to CCGGAA, the binding signal rises from 1.24 fold enrichment (6-mer frequency, TF over GST control) to 4.92 fold enrichment (6-mer frequency, TF over GST control).

Compared with GTCTCT, CGACAT is lower in binding signal: 1.33 fold enrichment (6-mer frequency, TF over GST control) for the first, 1.32 fold enrichment (6-mer frequency, TF over GST control) for the second.

Compared with AACGAC, GACCTG is higher in binding signal: 1.18 fold enrichment (6-mer frequency, TF over GST control) for the first, 1.28 fold enrichment (6-mer frequency, TF over GST control) for the second.

Going from CGACCA to GGAACT, the binding signal rises from 1.39 fold enrichment (6-mer frequency, TF over GST control) to 1.55 fold enrichment (6-mer frequency, TF over GST control).

Going from ACTCAC to GTACAT, the binding signal rises from 1.24 fold enrichment (6-mer frequency, TF over GST control) to 1.36 fold enrichment (6-mer frequency, TF over GST control).

Compared with ATGTGG, GAACCC is higher in binding signal: 1.15 fold enrichment (6-mer frequency, TF over GST control) for the first, 1.22 fold enrichment (6-mer frequency, TF over GST control) for the second.

First: GGAAAA
Second: ATGTAC
The binding signal of the first is lower: 1.19 fold enrichment (6-mer frequency, TF over GST control) for the first, 1.31 fold enrichment (6-mer frequency, TF over GST control) for the second.

Going from ATGGAC to TTCCGT, the binding signal rises from 1.2 fold enrichment (6-mer frequency, TF over GST control) to 1.67 fold enrichment (6-mer frequency, TF over GST control).

Compared with GTGCTC, GTCTTC is higher in binding signal: 1.12 fold enrichment (6-mer frequency, TF over GST control) for the first, 1.23 fold enrichment (6-mer frequency, TF over GST control) for the second.

First: GCAACT
Second: GTTCCC
The binding signal of the first is lower: 1.2 fold enrichment (6-mer frequency, TF over GST control) for the first, 1.36 fold enrichment (6-mer frequency, TF over GST control) for the second.

Going from TCTGTC to TGGCAC, the binding signal rises from 1.13 fold enrichment (6-mer frequency, TF over GST control) to 1.25 fold enrichment (6-mer frequency, TF over GST control).

First: AACACG
Second: GAAGTT
The binding signal of the first is lower: 1.24 fold enrichment (6-mer frequency, TF over GST control) for the first, 1.61 fold enrichment (6-mer frequency, TF over GST control) for the second.

First: ACCTCG
Second: CCGGCA
The binding signal of the first is lower: 1.18 fold enrichment (6-mer frequency, TF over GST control) for the first, 1.28 fold enrichment (6-mer frequency, TF over GST control) for the second.

Compared with ACCGTC, TGCCTG is higher in binding signal: 1.17 fold enrichment (6-mer frequency, TF over GST control) for the first, 1.22 fold enrichment (6-mer frequency, TF over GST control) for the second.

First: ATGTGC
Second: CCTGCA
The binding signal of the first is lower: 1.17 fold enrichment (6-mer frequency, TF over GST control) for the first, 1.3 fold enrichment (6-mer frequency, TF over GST control) for the second.

Going from CAGGAA to TGCCCC, the binding signal falls from 1.52 fold enrichment (6-mer frequency, TF over GST control) to 1.26 fold enrichment (6-mer frequency, TF over GST control).

First: TAGGAA
Second: TGTCTC
The binding signal of the first is lower: 1.09 fold enrichment (6-mer frequency, TF over GST control) for the first, 1.36 fold enrichment (6-mer frequency, TF over GST control) for the second.

GTTTGA was tested, and the binding signal was 1.13 fold enrichment (6-mer frequency, TF over GST control).

molecular target: T2, ELK4 (Homo sapiens, UniProt P28324-2 1-405); assay: as above; settings: protein: recombinant; tags: N-terminal GST; dsDNA, one strand shown
T2 sequence: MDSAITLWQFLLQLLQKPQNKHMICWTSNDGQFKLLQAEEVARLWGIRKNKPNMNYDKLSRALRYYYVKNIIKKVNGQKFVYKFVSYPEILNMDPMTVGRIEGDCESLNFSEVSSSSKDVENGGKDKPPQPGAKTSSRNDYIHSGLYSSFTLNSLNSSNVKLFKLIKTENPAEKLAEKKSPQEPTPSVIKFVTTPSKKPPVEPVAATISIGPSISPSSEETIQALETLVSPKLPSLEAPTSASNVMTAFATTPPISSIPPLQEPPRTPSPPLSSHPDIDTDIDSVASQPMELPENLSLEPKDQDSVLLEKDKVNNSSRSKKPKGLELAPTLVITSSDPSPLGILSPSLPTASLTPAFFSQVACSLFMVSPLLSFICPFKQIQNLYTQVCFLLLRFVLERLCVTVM
Procedure, shortened: as §1

Compared with CGTACA, ACTGCG is lower in binding signal: 1.24 fold enrichment (6-mer frequency, TF over GST control) for the first, 1.06 fold enrichment (6-mer frequency, TF over GST control) for the second.

Going from AGATGC to GTTCAA, the binding signal falls from 1.29 fold enrichment (6-mer frequency, TF over GST control) to 1.16 fold enrichment (6-mer frequency, TF over GST control).

First: TGACAT
Second: CCGGAA
The binding signal of the first is lower: 1.3 fold enrichment (6-mer frequency, TF over GST control) for the first, 3.97 fold enrichment (6-mer frequency, TF over GST control) for the second.

First: GTCTCT
Second: CGACAT
The binding signal of the first is lower: 1.18 fold enrichment (6-mer frequency, TF over GST control) for the first, 1.3 fold enrichment (6-mer frequency, TF over GST control) for the second.

Going from AACGAC to GACCTG, the binding signal rises from 1.03 fold enrichment (6-mer frequency, TF over GST control) to 1.29 fold enrichment (6-mer frequency, TF over GST control).

Going from CGACCA to GGAACT, the binding signal rises from 1.31 fold enrichment (6-mer frequency, TF over GST control) to 1.49 fold enrichment (6-mer frequency, TF over GST control).

Compared with ACTCAC, GTACAT is higher in binding signal: 1.18 fold enrichment (6-mer frequency, TF over GST control) for the first, 1.23 fold enrichment (6-mer frequency, TF over GST control) for the second.

Going from ATGTGG to GAACCC, the binding signal falls from 1.27 fold enrichment (6-mer frequency, TF over GST control) to 1.2 fold enrichment (6-mer frequency, TF over GST control).

First: GGAAAA
Second: ATGTAC
The binding signal of the first is lower: 1.01 fold enrichment (6-mer frequency, TF over GST control) for the first, 1.37 fold enrichment (6-mer frequency, TF over GST control) for the second.

Going from ATGGAC to TTCCGT, the binding signal rises from 1.17 fold enrichment (6-mer frequency, TF over GST control) to 1.89 fold enrichment (6-mer frequency, TF over GST control).

Going from GTGCTC to GTCTTC, the binding signal rises from 1.05 fold enrichment (6-mer frequency, TF over GST control) to 1.14 fold enrichment (6-mer frequency, TF over GST control).

Compared with GCAACT, GTTCCC is lower in binding signal: 1.2 fold enrichment (6-mer frequency, TF over GST control) for the first, 1.19 fold enrichment (6-mer frequency, TF over GST control) for the second.

Compared with TCTGTC, TGGCAC is lower in binding signal: 1.27 fold enrichment (6-mer frequency, TF over GST control) for the first, 1.12 fold enrichment (6-mer frequency, TF over GST control) for the second.

First: AACACG
Second: GAAGTT
The binding signal of the first is lower: 1.22 fold enrichment (6-mer frequency, TF over GST control) for the first, 1.52 fold enrichment (6-mer frequency, TF over GST control) for the second.

Going from ACCTCG to CCGGCA, the binding signal falls from 1.35 fold enrichment (6-mer frequency, TF over GST control) to 1.24 fold enrichment (6-mer frequency, TF over GST control).

Going from ACCGTC to TGCCTG, the binding signal rises from 1.17 fold enrichment (6-mer frequency, TF over GST control) to 1.25 fold enrichment (6-mer frequency, TF over GST control).

First: ATGTGC
Second: CCTGCA
The binding signal of the first is lower: 1.21 fold enrichment (6-mer frequency, TF over GST control) for the first, 1.27 fold enrichment (6-mer frequency, TF over GST control) for the second.

Compared with CAGGAA, TGCCCC is higher in binding signal: 1.37 fold enrichment (6-mer frequency, TF over GST control) for the first, 1.51 fold enrichment (6-mer frequency, TF over GST control) for the second.

Going from TAGGAA to TGTCTC, the binding signal rises from 1.01 fold enrichment (6-mer frequency, TF over GST control) to 1.11 fold enrichment (6-mer frequency, TF over GST control).

For GTTTGA, the binding signal was 1.28 fold enrichment (6-mer frequency, TF over GST control).
